{"source": "paper PMC4336329", "about": "(PLoS ONE, 2015)", "note": "The whole screen tested about 310,000 compounds, of which about 14,000 (4.5%) showed an effect of 50% or more. Effects have a minus sign here. The sample as a whole holds a higher share of strong results than the screen did.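 Note: peak tail current of the secondary pulse compared with the same well before compound.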"}
{"molecular_target": "human ether-à-go-go-related gene (hERG) potassium channel (human, UniProt Q12809)", "sequence (Q12809 whole entry, looked up)": "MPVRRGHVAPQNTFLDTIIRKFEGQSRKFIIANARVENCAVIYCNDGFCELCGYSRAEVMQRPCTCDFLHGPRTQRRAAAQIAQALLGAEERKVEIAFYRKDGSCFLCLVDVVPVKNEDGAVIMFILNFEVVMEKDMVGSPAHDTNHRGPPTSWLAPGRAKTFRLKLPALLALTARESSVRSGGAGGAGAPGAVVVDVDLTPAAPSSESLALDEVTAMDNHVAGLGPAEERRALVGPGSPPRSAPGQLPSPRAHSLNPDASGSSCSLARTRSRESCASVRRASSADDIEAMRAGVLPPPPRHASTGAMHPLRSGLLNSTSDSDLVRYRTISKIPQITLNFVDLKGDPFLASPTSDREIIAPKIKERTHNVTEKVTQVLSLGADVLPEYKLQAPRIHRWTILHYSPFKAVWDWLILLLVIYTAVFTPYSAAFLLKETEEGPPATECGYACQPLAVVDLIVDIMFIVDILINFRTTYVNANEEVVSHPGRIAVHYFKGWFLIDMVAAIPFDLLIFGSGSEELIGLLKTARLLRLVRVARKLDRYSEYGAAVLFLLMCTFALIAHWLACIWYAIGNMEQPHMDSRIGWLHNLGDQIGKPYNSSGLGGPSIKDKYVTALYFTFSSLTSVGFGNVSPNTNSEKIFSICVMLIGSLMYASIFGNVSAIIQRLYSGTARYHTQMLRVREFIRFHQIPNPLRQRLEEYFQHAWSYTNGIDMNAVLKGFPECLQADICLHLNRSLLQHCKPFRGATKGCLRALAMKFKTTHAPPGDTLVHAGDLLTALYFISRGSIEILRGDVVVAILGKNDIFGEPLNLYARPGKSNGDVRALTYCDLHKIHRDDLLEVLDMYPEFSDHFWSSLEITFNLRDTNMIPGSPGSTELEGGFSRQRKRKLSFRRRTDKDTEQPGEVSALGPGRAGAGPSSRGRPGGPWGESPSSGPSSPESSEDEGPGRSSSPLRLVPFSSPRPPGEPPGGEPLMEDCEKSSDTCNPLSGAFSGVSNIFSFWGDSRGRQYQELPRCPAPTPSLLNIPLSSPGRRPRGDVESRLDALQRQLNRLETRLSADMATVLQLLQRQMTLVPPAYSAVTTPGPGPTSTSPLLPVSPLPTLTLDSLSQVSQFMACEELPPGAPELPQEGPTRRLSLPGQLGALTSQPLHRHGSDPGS", "assay": "primary screen, population patch clamp on CHO cells stably expressing hERG; higher = less effect of the substance", "units": {"hERG current change (%, negative = inhibition) at 10uM": "%"}}
{"smiles": "Cc1cc(C)n2nc(SCC(=O)Nc3ccccc3C)nc2n1", "hERG current change (%, negative = inhibition) at 10uM": 1.88}
{"smiles": "CCOC(=O)Cc1csc(NC(=O)c2cccc(Cl)c2)n1", "hERG current change (%, negative = inhibition) at 10uM": -13}
{"smiles": "CCOC(=O)C1(Cc2cccc(OC)c2)CCN(Cc2cccc(OC)c2O)CC1", "hERG current change (%, negative = inhibition) at 10uM": -66}
{"smiles": "CCN(CC(=O)NCc1cccs1)C(=O)CN(C)S(=O)(=O)c1ccc(C)cc1", "hERG current change (%, negative = inhibition) at 10uM": -27.3}
{"smiles": "Cc1ccc(C(C)C)c(OCCCN2CCc3ccccc3C2)c1.Cl", "hERG current change (%, negative = inhibition) at 10uM": -70.1}
{"smiles": "Cc1c(Cl)cccc1-c1ccc(C(=O)N2CCN(c3ccc([N+](=O)[O-])cc3)CC2)o1", "hERG current change (%, negative = inhibition) at 10uM": -14}
{"smiles": "CCOC(=O)C1CCN(C(=O)CN2C(=O)c3ccccc3Sc3ncccc32)CC1", "hERG current change (%, negative = inhibition) at 10uM": 6.06}
{"smiles": "COC(=O)c1c(NC(=S)NN2CCOCC2)sc2c1CCCC2", "hERG current change (%, negative = inhibition) at 10uM": 8.03}
{"smiles": "COc1ccc(S(=O)(=O)NC2CC(C)(C)NC(C)(C)C2)c2ccccc12", "hERG current change (%, negative = inhibition) at 10uM": 6.47}
{"smiles": "COCCCNC(=O)CNC(=S)N(Cc1ccccc1F)C1CCCCC1", "hERG current change (%, negative = inhibition) at 10uM": 4.18}
{"smiles": "O=Nc1ccc(NOC(=O)c2ccccc2Br)cc1", "hERG current change (%, negative = inhibition) at 10uM": 3.45}
{"smiles": "Cc1nn(C)c(C)c1C(C)NC(=O)c1ccc(OC2CCN(Cc3ccccn3)CC2)cc1", "note": "(stereo not drawn)", "hERG current change (%, negative = inhibition) at 10uM": 18}
{"smiles": "O=C(COc1ccc(Cl)cc1)N1CCN(C2CCCC2)CC1.O=C(O)C(=O)O", "hERG current change (%, negative = inhibition) at 10uM": -83.2}
{"smiles": "Cc1cccc(Sc2nc(-c3ccccc3)ncc2C(=O)O)c1", "hERG current change (%, negative = inhibition) at 10uM": 11.7}
{"smiles": "CC1CCN(C2(O)C(=O)Nc3ccc(Cl)cc32)CC1", "note": "(stereo not drawn)", "hERG current change (%, negative = inhibition) at 10uM": 4.26}
{"smiles": "CCOc1ccc(-n2cnnn2)cc1S(=O)(=O)Nc1c(C)cccc1C", "hERG current change (%, negative = inhibition) at 10uM": -19.4}
{"smiles": "O=C(c1ccc(-n2cccn2)cc1)N1CCN(c2ncccc2C(F)(F)F)CC1", "hERG current change (%, negative = inhibition) at 10uM": -60.4}
{"smiles": "Cc1nc2ccccc2c2oc(C(=O)N3CCN(c4ccc([N+](=O)[O-])cc4)CC3)cc12", "hERG current change (%, negative = inhibition) at 10uM": -9.45}
{"smiles": "COc1ccccc1CN1CC(C(=O)N2CCCCCCC2)CCC1=O", "note": "(stereo not drawn)", "hERG current change (%, negative = inhibition) at 10uM": 3.22}
{"smiles": "Clc1ccc(-c2cnc3ccccc3n2)cc1", "hERG current change (%, negative = inhibition) at 10uM": 9.07}
{"smiles": "c1ccc(CN2CCC(Nc3nc(-c4ccccc4)nc4ccccc34)CC2)cc1", "hERG current change (%, negative = inhibition) at 10uM": -20.5}
{"smiles": "CC(=O)Nc1ccc(NC(=O)CSc2nnc3ccc(-c4cccnc4)nn23)cc1", "hERG current change (%, negative = inhibition) at 10uM": 19.8}
{"smiles": "CCOC(=O)Cc1csc(NC(=O)COc2ccccc2OCC)n1", "hERG current change (%, negative = inhibition) at 10uM": -24.2}
{"smiles": "COc1ccc(NS(=O)(=O)c2cc(C)ccc2OC)cc1OC", "hERG current change (%, negative = inhibition) at 10uM": 10.5}
{"smiles": "Br.CCn1c(=N)n(Cc2ccccc2F)c2ccccc21", "hERG current change (%, negative = inhibition) at 10uM": -37.5}
{"smiles": "CCN1C(=O)Nc2cccc3cccc1c23", "hERG current change (%, negative = inhibition) at 10uM": 1.65}
{"smiles": "CCOC(=O)c1cc2occc2n1CC(=O)N1CCN(C(=O)c2ccco2)CC1", "hERG current change (%, negative = inhibition) at 10uM": -36.8}
{"smiles": "CCOc1ccccc1CN1CCN(Cc2nc3c(s2)CCCC3)CC1CCO", "note": "(stereo not drawn)", "hERG current change (%, negative = inhibition) at 10uM": -67.9}
{"smiles": "Cc1ccc([N+](=O)[O-])cc1S(=O)(=O)N1CCN(C)CC1", "hERG current change (%, negative = inhibition) at 10uM": 0.51}
{"smiles": "Cc1cccc(N(CC(=O)N/N=C/c2ccccc2C(=O)O)S(C)(=O)=O)c1C", "hERG current change (%, negative = inhibition) at 10uM": -28.9}
{"smiles": "COc1ccc(OC)c(S(=O)(=O)N(C)CC(=O)N2CCOCC2)c1", "hERG current change (%, negative = inhibition) at 10uM": 11.3}
{"smiles": "CC(OC(=O)c1cc(Br)ccc1O)C(=O)NC1(C#N)CCCCC1", "note": "(stereo not drawn)", "hERG current change (%, negative = inhibition) at 10uM": 27.3}
{"smiles": "O=C1CC(N2CCC(c3nc4ccccc4o3)CC2)C(=O)N1Cc1cccs1", "note": "(stereo not drawn)", "hERG current change (%, negative = inhibition) at 10uM": -30.9}
{"smiles": "COC(=O)C(C)n1cnc2c(nnn2-c2cccc(Cl)c2)c1=O", "note": "(stereo not drawn)", "hERG current change (%, negative = inhibition) at 10uM": -13.4}
{"smiles": "COc1ccc(C2C(C#N)=C(N)OC3=C2C(=O)CC(C)(C)C3)cc1Cn1cc([N+](=O)[O-])cn1", "note": "(stereo not drawn)", "hERG current change (%, negative = inhibition) at 10uM": -6.92}
{"smiles": "Cc1cc(-c2nn(C)c(=O)c3ccccc23)cc(C)c1O", "hERG current change (%, negative = inhibition) at 10uM": 0.868}
{"smiles": "CC1CCN(c2ccccc2NC(=O)c2ccc(Br)o2)CC1", "hERG current change (%, negative = inhibition) at 10uM": -0.73}
{"smiles": "Cc1ccc(S(=O)(=O)N2CCOCC2)cc1NC(=O)C(c1ccc(Cl)cc1)C(C)C", "note": "(stereo not drawn)", "hERG current change (%, negative = inhibition) at 10uM": 1.8}
{"smiles": "CN1CCN(c2ccc(-c3ccnn3C(=O)Nc3ccccc3)cc2)CC1", "hERG current change (%, negative = inhibition) at 10uM": -11.5}
{"smiles": "COc1cccc(CNCCc2ccc3c(c2)OCO3)c1OC.O=C(O)C(=O)O", "hERG current change (%, negative = inhibition) at 10uM": -15.5}
{"smiles": "O=C(c1ccccc1)c1cc([N+](=O)[O-])ccc1N1CCOCC1", "hERG current change (%, negative = inhibition) at 10uM": -30.7}
{"smiles": "COc1ccc(-c2oc3ncnc(NCCCN(C)C)c3c2-c2ccc(OC)cc2)cc1", "hERG current change (%, negative = inhibition) at 10uM": -60.2}
{"smiles": "Cn1c(SCC(=O)N2CCCC2=O)nc2ccccc21", "hERG current change (%, negative = inhibition) at 10uM": 28.2}
{"smiles": "CC1CCN(CCOCCOc2ccccc2Br)CC1", "hERG current change (%, negative = inhibition) at 10uM": -30.1}
{"smiles": "Cc1sc2nc(SCc3ccccc3)n(Cc3ccco3)c(=O)c2c1C", "hERG current change (%, negative = inhibition) at 10uM": -2.09}
{"smiles": "O=C(C1CC(=O)N(c2ccc(Cl)cc2)C1)N1CCC(c2nc3ccccc3[nH]2)CC1", "note": "(stereo not drawn)", "hERG current change (%, negative = inhibition) at 10uM": -71.6}
{"smiles": "CCn1c(=O)c(C(=O)NCCCO)c(O)c2ccccc21", "hERG current change (%, negative = inhibition) at 10uM": 10.1}
{"smiles": "CC(=O)c1ccc(NC(=O)CSc2nc(N3CCOCC3)nc(N3CCOCC3)n2)cc1", "hERG current change (%, negative = inhibition) at 10uM": -7.67}
{"smiles": "CCOCCCNCc1cccc(OC)c1.O=C(O)C(=O)O", "hERG current change (%, negative = inhibition) at 10uM": 3.11}
{"smiles": "Cc1nn(Cc2ccc(Cl)cc2)c(C)c1NC(=O)c1c(-c2ccccc2)noc1C", "hERG current change (%, negative = inhibition) at 10uM": -65.1}
{"smiles": "O=S(=O)(c1ccc(OCC(O)CN2CCc3ccccc3C2)cc1)N1CCOCC1", "note": "(stereo not drawn)", "hERG current change (%, negative = inhibition) at 10uM": -4.43}
{"smiles": "CCOc1cc(CNC(C)(C)CO)cc(Br)c1OCc1ccc(Cl)cc1Cl", "hERG current change (%, negative = inhibition) at 10uM": -12.1}
{"smiles": "Cc1ccccc1NC1=NCC(c2ccc([N+](=O)[O-])cc2)S1", "note": "(stereo not drawn)", "hERG current change (%, negative = inhibition) at 10uM": -44.9}
{"smiles": "CCn1cc(CN2CCC(C(=O)Nc3cccc(-c4cccc(F)c4)c3)CC2)cn1", "hERG current change (%, negative = inhibition) at 10uM": -66.4}
